Substitutions are numbered along the chain they refer to; changes in the protein carry UniProt numbers. In all, about 16,000 sequences were measured (“ka relative to ugcaugu”: median about 0.096, highest 2% from about 0.35 on). The list comes from a sample in which the highest values are over-represented; it also holds similar and randomly drawn sequences.
T1: RBFOX1 RRM RbFoxmut (Fox-RRM*) (Homo sapiens, UniProt Q9NWB1 109-208, R118D;E147R;N151S;E152T)
T1 sequence: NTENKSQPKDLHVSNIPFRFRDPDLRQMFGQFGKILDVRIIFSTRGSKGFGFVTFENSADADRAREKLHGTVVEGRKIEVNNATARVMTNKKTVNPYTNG

B1: UUUUCUG (DNA:RNA)
RNA: GGGAGACCGGAAUUCAGAUUGUCCUUUUCUGUUAAAUCCCGUCGUAGCCACCA
DNA 1: CAATCTGAATTCCGGTCTCCC
DNA 2: TGGTGGCTACGACGGGATT
B2: UCCUCCG (DNA:RNA)
RNA: B1 RNA with U26C, U27C, U30C
DNA 1: CAATCTGAATTCCGGTCTCCC
DNA 2: TGGTGGCTACGACGGGATT
B3: GCCCAGU (DNA:RNA)
RNA: GGGAGACCGGAAUUCAGAUUGUCCGCCCAGUUUAAAUCCCGUCGUAGCCACCA
DNA 1: CAATCTGAATTCCGGTCTCCC
DNA 2: TGGTGGCTACGACGGGATT
B4: CGGGUUG (DNA:RNA)
RNA: B1 RNA with U25C, U26G, U27G, U28G, C29U
DNA 1: CAATCTGAATTCCGGTCTCCC
DNA 2: TGGTGGCTACGACGGGATT
B5: GGGUUGA (DNA:RNA)
RNA: B3 RNA with C26G, C27G, C28U, A29U, U31A
DNA 1: CAATCTGAATTCCGGTCTCCC
DNA 2: TGGTGGCTACGACGGGATT
B6: CGGGGGG (DNA:RNA)
RNA: B3 RNA with G25C, C26G, C27G, C28G, A29G, U31G
DNA 1: CAATCTGAATTCCGGTCTCCC
DNA 2: TGGTGGCTACGACGGGATT
B7: GGGUUAA (DNA:RNA)
RNA: B3 RNA with C26G, C27G, C28U, A29U, G30A, U31A
DNA 1: CAATCTGAATTCCGGTCTCCC
DNA 2: TGGTGGCTACGACGGGATT
B8: GGGGUCG (DNA:RNA)
RNA: B3 RNA with C26G, C27G, C28G, A29U, G30C, U31G
DNA 1: CAATCTGAATTCCGGTCTCCC
DNA 2: TGGTGGCTACGACGGGATT
B9: GGGGUUG (DNA:RNA)
RNA: B1 RNA with U25G, U26G, U27G, U28G, C29U
DNA 1: CAATCTGAATTCCGGTCTCCC
DNA 2: TGGTGGCTACGACGGGATT
B10: GGGGGGG (DNA:RNA)
RNA: B3 RNA with C26G, C27G, C28G, A29G, U31G
DNA 1: CAATCTGAATTCCGGTCTCCC
DNA 2: TGGTGGCTACGACGGGATT
B11: GGGUCCG (DNA:RNA)
RNA: B1 RNA with U25G, U26G, U27G, U30C
DNA 1: CAATCTGAATTCCGGTCTCCC
DNA 2: TGGTGGCTACGACGGGATT
B12: CGGUUGA (DNA:RNA)
RNA: B3 RNA with G25C, C26G, C27G, C28U, A29U, U31A
DNA 1: CAATCTGAATTCCGGTCTCCC
DNA 2: TGGTGGCTACGACGGGATT
B13: GUCGGGG (DNA:RNA)
RNA: B3 RNA with C26U, C28G, A29G, U31G
DNA 1: CAATCTGAATTCCGGTCTCCC
DNA 2: TGGTGGCTACGACGGGATT
B14: CACCGGG (DNA:RNA)
RNA: B3 RNA with G25C, C26A, A29G, U31G
DNA 1: CAATCTGAATTCCGGTCTCCC
DNA 2: TGGTGGCTACGACGGGATT
B15: CGGGUCG (DNA:RNA)
RNA: B1 RNA with U25C, U26G, U27G, U28G, C29U, U30C
DNA 1: CAATCTGAATTCCGGTCTCCC
DNA 2: TGGTGGCTACGACGGGATT
B16: UAAGAGC (DNA:RNA)
RNA: B3 RNA with G25U, C26A, C27A, C28G, U31C
DNA 1: CAATCTGAATTCCGGTCTCCC
DNA 2: TGGTGGCTACGACGGGATT
B17: GACCGCG (DNA:RNA)
RNA: B3 RNA with C26A, A29G, G30C, U31G
DNA 1: CAATCTGAATTCCGGTCTCCC
DNA 2: TGGTGGCTACGACGGGATT
B18: GCACUUC (DNA:RNA)
RNA: B3 RNA with C27A, A29U, G30U, U31C
DNA 1: CAATCTGAATTCCGGTCTCCC
DNA 2: TGGTGGCTACGACGGGATT
B19: UGACGAC (DNA:RNA)
RNA: B3 RNA with G25U, C26G, C27A, A29G, G30A, U31C
DNA 1: CAATCTGAATTCCGGTCTCCC
DNA 2: TGGTGGCTACGACGGGATT
B20: GCCAGGU (DNA:RNA)
RNA: B3 RNA with C28A, A29G
DNA 1: CAATCTGAATTCCGGTCTCCC
DNA 2: TGGTGGCTACGACGGGATT
B21: UAUGCGU (DNA:RNA)
RNA: B1 RNA with U26A, U28G, U30G, G31U
DNA 1: CAATCTGAATTCCGGTCTCCC
DNA 2: TGGTGGCTACGACGGGATT
B22: GAAAGGG (DNA:RNA)
RNA: B3 RNA with C26A, C27A, C28A, A29G, U31G
DNA 1: CAATCTGAATTCCGGTCTCCC
DNA 2: TGGTGGCTACGACGGGATT
B23: GGCACGG (DNA:RNA)
RNA: B3 RNA with C26G, C28A, A29C, U31G
DNA 1: CAATCTGAATTCCGGTCTCCC
DNA 2: TGGTGGCTACGACGGGATT
B24: AUAACAC (DNA:RNA)
RNA: B1 RNA with U25A, U27A, U28A, U30A, G31C
DNA 1: CAATCTGAATTCCGGTCTCCC
DNA 2: TGGTGGCTACGACGGGATT
B25: UUAGACU (DNA:RNA)
RNA: B3 RNA with G25U, C26U, C27A, C28G, G30C
DNA 1: CAATCTGAATTCCGGTCTCCC
DNA 2: TGGTGGCTACGACGGGATT
B26: UCGAUUG (DNA:RNA)
RNA: B1 RNA with U26C, U27G, U28A, C29U
DNA 1: CAATCTGAATTCCGGTCTCCC
DNA 2: TGGTGGCTACGACGGGATT
B27: UCGAAUC (DNA:RNA)
RNA: B3 RNA with G25U, C27G, C28A, G30U, U31C
DNA 1: CAATCTGAATTCCGGTCTCCC
DNA 2: TGGTGGCTACGACGGGATT
B28: UCGAAUG (DNA:RNA)
RNA: B1 RNA with U26C, U27G, U28A, C29A
DNA 1: CAATCTGAATTCCGGTCTCCC
DNA 2: TGGTGGCTACGACGGGATT
B29: UCGAUUC (DNA:RNA)
RNA: B1 RNA with U26C, U27G, U28A, C29U, G31C
DNA 1: CAATCTGAATTCCGGTCTCCC
DNA 2: TGGTGGCTACGACGGGATT
B30: UCGAAAU (DNA:RNA)
RNA: B3 RNA with G25U, C27G, C28A, G30A
DNA 1: CAATCTGAATTCCGGTCTCCC
DNA 2: TGGTGGCTACGACGGGATT
B31: UCGUAUC (DNA:RNA)
RNA: B1 RNA with U26C, U27G, C29A, G31C
DNA 1: CAATCTGAATTCCGGTCTCCC
DNA 2: TGGTGGCTACGACGGGATT

Each binder was assayed against T1, RBFOX1 RRM RbFoxmut (Fox-RRM*) (assay: EMSA; HiTS-Eq, 1 nM pool, 10 min; buffer printed only for the single-RNA assays: 10 mM Tris pH 7.5, 150 mM NaCl, 3.4 mM EDTA, 0.001% NP-40, 30 C). Details: tags: His6 N-terminal (pET28a); label: 5' 32P.
Procedure, shortened: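 Purified wild-type or mutant RbFox RRM at increasing concentrations was equilibrated with 1 nM of 5′-radiolabelled RNA carrying 7 randomized nucleotides for 10 min in 50 µL. Unbound RNA was separated by 8% native PAGE and sequenced. Relative association constants came from read-count changes of each RNA species compared with the control reaction, normalised to the cognate motif.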
For B1, the binding signal was 0.0689 KA relative to UGCAUGU. In the case of B2, the binding signal is reported as 0.0609 KA relative to UGCAUGU. B3 was tested, and the binding signal was 0.102 KA relative to UGCAUGU. With B4 the binding signal was 0.66 KA relative to UGCAUGU. B5 was tested, and the binding signal was 0.356 KA relative to UGCAUGU. For B6, the binding signal was 0.0805 KA relative to UGCAUGU. With B7 the binding signal was 0.0954 KA relative to UGCAUGU. With B8 the binding signal was 0.357 KA relative to UGCAUGU. B9 was tested, and the binding signal was 0.609 KA relative to UGCAUGU. With B10 the binding signal was 0.0675 KA relative to UGCAUGU. B11 was tested, and the binding signal was 0.238 KA relative to UGCAUGU. B12 was tested, and the binding signal was 0.139 KA relative to UGCAUGU. B13 was tested, and the binding signal was 0.101 KA relative to UGCAUGU. In the case of B14, the binding signal is reported as 0.0671 KA relative to UGCAUGU. B15 was tested, and the binding signal was 0.259 KA relative to UGCAUGU. For B16, the binding signal was 0.0654 KA relative to UGCAUGU. B17 was tested, and the binding signal was 0.101 KA relative to UGCAUGU. For B18, the binding signal was 0.0473 KA relative to UGCAUGU. In the case of B19, the binding signal is reported as 0.069 KA relative to UGCAUGU. In the case of B20, the binding signal is reported as 0.0955 KA relative to UGCAUGU. For B21, the binding signal was 0.108 KA relative to UGCAUGU. For B22, the binding signal was 0.0436 KA relative to UGCAUGU. B23 was tested, and the binding signal was 0.149 KA relative to UGCAUGU. In the case of B24, the binding signal is reported as 0.0733 KA relative to UGCAUGU. In the case of B25, the binding signal is reported as 0.0743 KA relative to UGCAUGU. With B26 the binding signal was 0.239 KA relative to UGCAUGU. In the case of B27, the binding signal is reported as 0.36 KA relative to UGCAUGU. For B28, the binding signal was 1.31 KA relative to UGCAUGU. In the case of B29, the binding signal is reported as 0.115 KA relative to UGCAUGU. B30 was tested, and the binding signal was 0.0789 KA relative to UGCAUGU. For B31, the binding signal was 0.192 KA relative to UGCAUGU.
